# Source: PubChem BioAssay (National Center for Advancing Translational Sciences (NCATS))
# DT40 TDP1 CPT: DT40-hTDP1 cell growth loss with CPT; chicken DT40 Tdp1-/-;hTDP1 cells + 20 nM CPT, ATP luminescence, 48 h; Potency, µM (highest dose often 46.2 µM), most hits filed as inhibitors; actives 12% (n = 420,000); AID 686979; note: nearly all actives have a fitted effect of over 55% in size
#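 Chicken DT40 Tdp1-/- cells stably complemented with human TDP1 were seeded at 400 cells/well in medium containing 20 nM camptothecin, exposed to pin-transferred compounds, and grown at 37 °C for at least 48 hr. Viability was read as ATP luminescence.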
# DT40 TDP1 no CPT: qHTS for Inhibitors of human tyrosyl-DNA phosphodiesterase 1 (TDP1): qHTS in cells in absence of CPT; DT40 Tdp1-/- hTDP1 cells, no CPT, ATP luminescence, 48 h; Potency, µM (top dose mostly 46.2 µM), usual class: inhibitors; actives 15% (n = 420,000); note: nearly all actives have a fitted effect of over 55% in size
#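 Growth kinetics read by CellTiter-Glo luminescence after ≥48 hr at 37 °C. Cells: DT40 Tdp1-/- stably carrying human TDP1, 400 per well, compound exposure in the absence of CPT (DMSO vehicle).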
# ClpP mod: qHTS Assay for Activators of ClpP | purified B. subtilis ClpP, FRET peptide cleavage, 20 min | Potency, µM (top dose mostly 57.5 µM) | actives 1.9% (n = 340,000) | AID 651965, 2013; active = well fitted falling curve with a large enough effect; inconclusive = small, poorly fitted or top-dose-only effect; inactive = no such curve, though single readings can be large or run the other way; note: the source files actives as falling curves though it sought activators and does not explain the sign; nearly all actives have a fitted effect of over 65% in size
# Target sequence (P80244 whole entry, looked up): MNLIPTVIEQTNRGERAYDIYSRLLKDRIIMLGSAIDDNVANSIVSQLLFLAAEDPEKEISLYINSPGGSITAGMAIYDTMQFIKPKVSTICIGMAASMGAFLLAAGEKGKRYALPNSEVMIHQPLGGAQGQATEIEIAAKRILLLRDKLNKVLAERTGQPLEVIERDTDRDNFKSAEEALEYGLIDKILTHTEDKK
#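 Buffer: 100 mM Tris/HCl pH8, 100 mM KCl, 0.05% low protease BSA, 2.5% glycerol, 0.01% Tween-20. ClpP 10 microg/mL final; 20 min RT; delta FRET normalized to ADEP and DMSO controls.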
# TDP1 inh: blocks human tyrosyl-DNA phosphodiesterase 1. Q9NUW8. recombinant TDP1, AlphaScreen DNA substrate cleavage. Potency, µM (titrated, usually from 130 µM), actives largely listed as inhibitors. actives 0.28% (n = 350,000); note: nearly all actives have a fitted effect of over 40% in size
#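 Compounds were preincubated with Tdp1 (1 nM final) for 15 min at room temperature before substrate (15 nM final) started a 5 min reaction; beads (10 ug/ml final) were then added for 10 min before AlphaScreen detection.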
# Numbers stand for hits; i = inactive; ? = inconclusive; nt = no result given; [ ] = dose if it differs, or a comment. Rows were chosen to be rich in hits. Some 17% of all compounds tested hit in one or more screens of this group. Unless noted, calls come from the whole dose curve; as a rule, active = well fitted curve in the direction sought with a large enough effect; inconclusive = small, poorly fitted or top-dose-only effect, or another doubt; inactive = no such curve, though single readings can be large; an effect the other way counts as inactive or inconclusive.
SMILES,DT40 TDP1 CPT,DT40 TDP1 no CPT,ClpP mod,TDP1 inh
CC1CCc2c(sc(NC(=O)c3cc(-c4cccc(Cl)c4)on3)c2C(N)=O)C1 (stereo not given),i,i,i,i
O=C(Nc1cccc(-c2cn3ccccc3n2)c1)c1cccc(Cl)c1,?,18µM,i,i
Cc1ccc(SCC(=O)NNC(=O)CCS(=O)(=O)c2ccccc2)cc1,i,i,i,i
CC(=O)n1cc(N(C(=O)CCl)c2ccccc2)c2ccccc21,0.65µM,0.58µM,nt,nt
O=C(NCc1ccc2c3c(cccc13)C(=O)N2)c1cccs1,i,i,i,nt
COc1ccc(-n2c(-c3ccccc3)c[n+]3c2CCC3)cc1,2.06µM,2.31µM,i,nt
C#CCNC(=O)C[C@@H]1C[C@@]2(C(=O)OCC)CCCC=C2N(CCC2=CCCCC2)C1=O,13µM,14.6µM,i,nt
Cc1ccc(NC(=O)c2oc3ccc(S(=O)(=O)N4CCCCC4)cc3c2C)cc1C,?,i,i,i
Cc1ccc(NC(=O)NCCOCCn2c(=O)oc3ccccc32)cc1F,5.8µM,5.8µM,i,i
O=C(NCc1ccco1)c1cnn2c1NC(c1ccccc1)CC2C(F)(F)F (stereo not given),18µM,i,i,i
Cc1c(C(=O)NCc2ccc(Cl)cc2)sc2nc3n(c(=O)c12)CCC3,?,?,i,i
CCc1ccc2c(CN3CCN(S(=O)(=O)c4ccccc4F)CC3)cc(=O)oc2c1,i,23µM,nt,i
O=[N+]([O-])c1ccc(N/N=C/c2sc(N3CCOCC3)nc2-c2ccccc2)c(S(=O)(=O)Nc2ccccc2Cl)c1,3.3µM,1.8µM,i,i
COc1ccccc1C(=O)n1nc(C)cc1C,i,i,i,i
Cc1ccc(C)c(N(CC(=O)NC2CCCC2)C(=O)c2cc3cc4cccc(C)c4nc3s2)c1,?,?,i,i
CCCN(CCC)C(=O)CC(c1ccccc1)C1CCOC(C)(C)C1 (stereo not given),?,23µM,i,i
COc1ccccc1NC(=O)c1cc(S(=O)(=O)NC2CCCC2)ccc1F,?,i,i,i
COc1ccc(CC(=O)N(CC2CCCO2)c2nc3ccccc3s2)cc1 (stereo not given),?,13µM,i,i
CCn1cc2nc(SCC(=O)Nc3ccc(OC)c(Cl)c3)n(Cc3ccc(OC)cc3)c(=O)c2n1,i,i,i,i
CC(NC(=O)c1ccccc1F)C12CC3CC(CC(C3)C1)C2 (stereo not given),21µM,?,i,i
CCN1C(=O)c2cccc3c(NC(=O)c4cccc(N5C(=O)CCC5=O)c4)ccc1c23,i,i,i,i
CSc1cccc(NC(=O)COc2ccccc2)c1,8.2µM,4.61µM,i,i
COCCn1c(NC(=S)NC(=O)C2CC2)cc(=O)[nH]c1=O,i,i,i,i
Cc1cccc(C)c1NC(=O)C(c1ccccc1)N1CCC(c2ccccc2)CC1 (stereo not given),?,14.6µM,i,nt
CCc1ccccc1NC(=O)N1CC(CC)Oc2ccc(Cl)cc21 (stereo not given),20.6µM,?,i,i
SMILES,DT40 TDP1 CPT,DT40 TDP1 no CPT,ClpP mod,TDP1 inh
COc1ccc(C(=O)Nc2nc(-c3ccc([N+](=O)[O-])cc3)c(-c3ccc(OC)cc3)s2)cc1,?,10µM,i,i
OCC1(Cc2ccc(Cl)cc2)CCN(CC2CC=CCC2)CC1 (stereo not given),29µM,?,nt,i
Cc1ccccc1-c1nc(NC(=O)CSc2ncnc3sc4c(c23)CCCC4)ns1,i,i,i,i
COc1ccc(-c2cc(C(=O)N3CCCCCC3)c3ccccc3n2)cc1OC,?,?,i,nt
COC(=O)c1ccc(C)c(NS(=O)(=O)c2ccc(OC)cc2)c1,0.291µM,0.231µM,i,i
Nc1c(C(=O)NCCN2CCOCC2)c2nc3ccccc3nc2n1CCc1ccccc1F,?,?,?,i
CCC(=O)Nc1cccc(-c2cn3cccc(C)c3n2)c1,i,i,i,i
CC(Sc1ccc(S(=O)(=O)N(C)C)cn1)C(=O)NC1CCCC1 (stereo not given),i,i,i,i
COc1cccc(NC(=O)CN(c2cccc(C(F)(F)F)c2)S(C)(=O)=O)c1,i,i,i,i
Cc1ccc(OCC(=O)Nc2ccc3nc(SCCOc4ccccc4)sc3c2)cc1,?,10.3µM,i,i
Cc1ccccc1Cn1ccc(NC(=O)c2cnn3c(C(F)(F)F)cc(-c4ccco4)nc23)n1,?,14.6µM,i,i
COc1ccccc1CCNC(=O)CNC(=O)c1ccc2ccccc2c1,?,?,i,i
COCCNC(=O)c1c(N)n(-c2ccccc2)c2nc3ccccc3nc12,i,i,18µM,i
CC(=O)OC1CCC23CC1(C)CCC2C(C)(C)CC3OC(C)=O (stereo not given),i,i,nt,i
Cc1cc(C)n2c(NC3CCCCC3)c(-c3ccc(F)cc3)nc2n1,?,?,i,nt
CC(=O)C1C(c2ccc(F)cc2)C2C(C)=NN=C2CC1(C)O (stereo not given),i,i,nt,i
O=C(CCc1c[nH]c2ccccc12)N/N=C/c1ccc2c(c1)OCO2,i,23µM,i,i
COc1ccc(OCc2ccc(-c3nc(C#N)c(N4CCC(C(N)=O)CC4)o3)o2)cc1,?,?,35.5µM,i
O=C(CCNC(=O)c1ccco1)NCCN1C(=O)S/C(=C\c2ccc(F)cc2)C1=O,?,?,i,i
CC(C)=CCC/C(C)=C/CC/C(C)=C/CSc1ccccc1C(=O)O,nt,nt,nt,i
Cc1cc(C)n(-c2nc(Nc3ccccc3)nc(-n3nc(C)cc3C)n2)n1,i,i,i,44.7µM
COc1cc2[nH]c(-c3ccc(C)cc3)cc(=O)c2cc1OC,i,?,i,i
COc1ccc(C2CC(=O)c3c([nH]c(C(=O)OC4CCCCCC4)c3C)C2)cc1OC (stereo not given),3.7µM,4.6µM,i,i
CC(C)C(=O)N1CCCC1(C)C(=O)Nc1cccc(Oc2ccccc2)c1 (stereo not given),?,?,i,nt
O=C(NCc1ccc(F)cc1)c1cc(C2CCCN(C(=O)C3CCCCC3)C2)on1 (stereo not given),26µM,?,i,nt
SMILES,DT40 TDP1 CPT,DT40 TDP1 no CPT,ClpP mod,TDP1 inh
COc1cc(CNC23CC4CC(CC(C4)C2)C3)ccc1OCc1ccccc1,29.1µM,20.6µM,nt,i
Cn1c(=O)c2cc(S(=O)(=O)Nc3ccc4c(c3)OCO4)ccc2n(C)c1=O,2.06µM,7.08µM,i,i
CN(CCCS(=O)(=O)[O-])c1ccc(/C=C/c2ccc3ccccc3[n+]2C)cc1,i,?,i,nt
COc1cc(C(=O)N2CCc3c([nH]c4ccccc34)C2c2ccc(C)cc2)cc(OC)c1OC (stereo not given),16.4µM,?,i,i
CCC(=O)N1CCCc2cc(S(=O)(=O)N3CCCc4ccccc43)ccc21,25.9µM,18.4µM,i,i
Cc1ccc(S(=O)(=O)CCC(=O)NCCN2C(=O)S/C(=C/c3ccc(F)cc3)C2=O)cc1,23.1µM,18.4µM,i,i
CC(=O)Nc1cccc(Cn2cccn2)c1,nt,nt,nt,i
Cc1ccc(OCC(=O)Nc2nonc2-c2ccc(Br)cc2)cc1,i,i,i,i
O=C(Nc1ccc(S(=O)(=O)Nc2ncccn2)cc1)C1COc2ccccc2O1 (stereo not given),i,i,nt,i
